Cytotoxicity call data for 40 compounds are collected here from the antibiotic and cytotoxicity screens of Wong et al. (2023).

The whole screen tested about 39,000 compounds, of which about 1,500 (3.8%) were called active. The full list was thinned out, with actives kept by preference.

This experiment has as its system HSkMC (human skeletal muscle cells). Nature of the experiment: cytotoxicity call (relative viability < 0.9). Particulars: 10 µM.
Consider `C[C@@H]1CCCCO[C@H](CN(C)C(=O)Cc2ccccc2)[C@@H](C)CN([C@H](C)CO)C(=O)c2cc(NC(=O)C3CCCCC3)ccc2O1`, for which the cytotoxicity call was “inactive”.
Under `Cc1ccccc1S(=O)(=O)N1C[C@H](O)COC[C@@H]2O[C@@H](CC(=O)N3CCN(C)CC3)CC[C@H]21` stands “inactive”.
Under `C[C@H]1CN([C@@H](C)CO)C(=O)c2cc(NC(=O)Nc3ccc(F)cc3)ccc2O[C@@H]1CN(C)CC1CCCCC1` stands “inactive”; under `COc1ccc(C#Cc2ccc3c(c2)[C@@]2(C(=O)N3C(=O)N[C@@H](C)c3ccccc3)[C@H](c3ccc(OCCO)cc3)N3[C@H](c4ccccc4)[C@H](c4ccccc4)OC(=O)[C@H]3[C@@H]2C(=O)O)cc1`, “active”.
The result for `C[C@H](CO)N1C[C@H](C)[C@H](CN(C)Cc2ccc(C(F)(F)F)cc2)OCCCC[C@H](C)Oc2ccc(NC(=O)Nc3ccccc3)cc2C1=O` reads “inactive”; that for `COC(=O)[C@@H]1OC(=O)[C@H]2O[C@@]23[C@]2(C)[C@@H](O)C[C@H]4C(C)(C)[C@H](OC(C)=O)C[C@H](OC(C)=O)[C@]4(C)[C@@H]2CC[C@@]13C`, “inactive”.
As to `CC(C)NC(=O)Nc1ccc2c(c1)CC(=O)N([C@H](C)CO)C[C@H](C)[C@H](CN(C)S(=O)(=O)c1ccc(Cl)cc1)O2`, the cytotoxicity call is “inactive”.
Under `COc1ccc(S(=O)(=O)N(C)C[C@H]2OCc3cn(nn3)CCCC(=O)N([C@@H](C)CO)C[C@H]2C)cc1` stands “inactive”.
Turning to `CC(C)=CCC[C@](C)(O[C@@H]1O[C@H](CO[C@@H]2OC[C@@H](O)[C@H](O)[C@H]2O)[C@@H](O)[C@H](O)[C@H]1O)[C@H]1CC[C@]2(C)[C@@H]1[C@H](O)C[C@@H]1[C@@]3(C)CC[C@H](O[C@@H]4O[C@H](CO)[C@@H](O)[C@H](O)[C@H]4O)C(C)(C)[C@@H]3CC[C@]12C`, the cytotoxicity call is “inactive”.
Under `C[C@@H]1CCCCO[C@H](CN(C)C(=O)Cc2ccccc2)[C@H](C)CN([C@H](C)CO)C(=O)c2cc(NS(=O)(=O)c3cccs3)ccc2O1` stands “inactive”.
For the compound `CC(C)CC#Cc1cnc2c(c1)C(=O)N([C@@H](C)CO)C[C@@H](C)[C@@H](CN(C)S(=O)(=O)c1cn(C)cn1)O2`, the cytotoxicity call is “inactive”.
Under `Cc1noc(C)c1S(=O)(=O)Nc1ccc2c(c1)C(=O)N([C@H](C)CO)C[C@@H](C)[C@@H](CN(C)Cc1ccc(Cl)c(Cl)c1)OCCCC[C@H](C)O2` stands “active”; under `O=C(C[C@@H]1CC[C@@H](NC(=O)Cc2ccccn2)[C@H](CO)O1)NCCc1ccncc1`, “inactive”.
The result for `C[C@@H](Nc1nc(=O)cc(F)[nH]1)C(=O)O` reads “inactive”; that for `CNCC1CCOCC1`, “inactive”.
The result for `Cc1ccc(S(=O)(=O)Nc2ccc3c(c2)CC(=O)N([C@@H](C)CO)C[C@@H](C)[C@@H](CN(C)Cc2ccc(Cl)c(Cl)c2)O3)cc1` reads “active”; that for `Cc1ccc(S(=O)(=O)N(C)C[C@H]2Oc3c(NC(=O)Nc4ccc(C(F)(F)F)cc4)cccc3C(=O)N([C@@H](C)CO)C[C@H]2C)cc1`, “active”; that for `C[C@@H]1CCCCO[C@@H](CN(C)Cc2ccc(C(F)(F)F)cc2)[C@H](C)CN([C@@H](C)CO)C(=O)c2cc(NC(=O)Nc3ccc4c(c3)OCO4)ccc2O1`, “inactive”.
For the compound `COc1ccc(cc1)CN1C[C@]2(CCN(CC2)Cc2ccccc2OC)c2c([nH]c3cc(ccc23)OC)[C@@H]1CO`, the cytotoxicity call is “inactive”.
The result for `C[C@@H]1CN([C@@H](C)CO)C(=O)c2cc(NC(=O)Nc3ccc(C(F)(F)F)cc3)ccc2O[C@H]1CN(C)S(=O)(=O)c1ccc(Cl)cc1` reads “inactive”; that for `C[C@@H]1CN([C@H](C)CO)C(=O)c2cc(NC(=O)Cc3cn(C)c4ccccc34)ccc2O[C@@H]1CN(C)Cc1ccc(Cl)c(Cl)c1`, “active”.
The result for `Cc1noc(C)c1S(=O)(=O)N(C)C[C@@H]1OCCCC[C@@H](C)Oc2ccc(NS(C)(=O)=O)cc2C(=O)N([C@@H](C)CO)C[C@@H]1C` reads “inactive”; that for `C[C@H](CO)N1C[C@H](C)[C@@H](CN(C)C(=O)Nc2ccc(C(F)(F)F)cc2)Oc2ccc(NC(=O)Cc3ccccc3)cc2CC1=O`, “inactive”; that for `Cc1noc(C)c1S(=O)(=O)Nc1ccc2c(c1)C(=O)N([C@H](C)CO)C[C@@H](C)[C@@H](CN(C)Cc1ccc(C(F)(F)F)cc1)OCCCC[C@H](C)O2`, “inactive”.
As for `CC(=O)N1Cc2cc(C(=O)NCc3cccc(F)c3)nc(-c3cccc(C4=CCCCC4)c3)c2[C@@H]1CCO`, the cytotoxicity call was “inactive”.
Under `CC(C)NC(=O)N(C)C[C@@H]1OCCCC[C@H](C)Oc2ccc(NC(=O)Nc3ccc(C(F)(F)F)cc3)cc2C(=O)N([C@H](C)CO)C[C@@H]1C` stands “active”; under `COc1cccc(C(=O)Nc2ccc3c(c2)C(=O)N(C)[C@H]2CC[C@H](CC(=O)Nc4ccc5c(c4)CCCC5)O[C@@H]2CO3)c1`, “inactive”.
The result for `CCCN(C)C[C@@H]1OCCCC[C@@H](C)Oc2ccc(NC(=O)Nc3ccc(C(F)(F)F)cc3)cc2C(=O)N([C@H](C)CO)C[C@@H]1C` reads “inactive”; that for `C[C@@H]1CN([C@H](C)CO)C(=O)Cc2cc(NS(=O)(=O)c3cn(C)cn3)ccc2O[C@@H]1CN(C)Cc1ccc(C(=O)O)cc1`, “inactive”; that for `Cc1ccc(S(=O)(=O)Nc2ccc3c(c2)CC(=O)N([C@@H](C)CO)C[C@@H](C)[C@@H](CN(C)Cc2ccc(Oc4ccccc4)cc2)O3)cc1`, “inactive”.
Under `C[C@@H]1CCCCO[C@@H](CN(C)CC2CCCCC2)[C@@H](C)CN([C@@H](C)CO)C(=O)c2cc(NC(=O)Nc3cccc4ccccc34)ccc2O1` stands “active”.
Take `Cc1noc(C)c1S(=O)(=O)Nc1ccc2c(c1)CC(=O)N([C@@H](C)CO)C[C@H](C)[C@H](CN(C)Cc1ccc(-c3ccccc3)cc1)O2`: the cytotoxicity call is “inactive”.
For the compound `CN1CCN(C(=O)C[C@H]2CC[C@H](NC(=O)c3ccc4c(c3)OCO4)[C@H](CO)O2)CC1`, the cytotoxicity call was “inactive”.
The result for `CC(C)NC(=O)N(C)C[C@H]1Oc2ccc(NC(=O)Cn3cnnn3)cc2CC(=O)N([C@H](C)CO)C[C@@H]1C` reads “inactive”; that for `C[C@@H]1CN([C@H](C)CO)C(=O)c2ccccc2-c2ccccc2CO[C@@H]1CN(C)Cc1ccc(Oc2ccccc2)cc1`, “inactive”; that for `C[C@H](CO)N1C[C@H](C)[C@@H](CN(C)Cc2ccc(Cl)c(Cl)c2)Oc2ccc(NC(=O)Nc3ccc4c(c3)OCO4)cc2CC1=O`, “active”.
The result for `C[C@H]1CN([C@@H](C)CO)C(=O)Cc2cc(NC(=O)Cc3ccccc3)ccc2O[C@@H]1CN(C)S(=O)(=O)c1cn(C)cn1` reads “inactive”; that for `CCNC(=S)N1CCOCC1`, “inactive”.
For `C[C@H]1CN([C@@H](C)CO)C(=O)c2cc(NS(=O)(=O)c3ccccc3)ccc2O[C@H]1CN(C)CC1CC1`, the cytotoxicity call was “inactive”.
Under `Nc1ncn(C2OC(CO)C(O)C2O)c(=O)n1` (centres undefined) stands “inactive”.
